Compound activity deposited in PubChem BioAssay by National Center for Advancing Translational Sciences (NCATS).
Rows were chosen to be rich in hits. Some 2.9% of all compounds tested hit in one or more screens of this group.
B2AR arrestin: agonists driving beta-arrestin recruitment to human beta2-adrenergic receptor; P07550; beta-arrestin recruitment to beta2AR, cell-based reporter; Potency, µM (titrated, usually from 46.1 µM), inactives show at the highest dose activation, usual class: activators; 0.02% of 330,000 active; active means well fitted activation curve with a large enough effect; inconclusive means small, poorly fitted or top-dose-only effect;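 further: potency means the concentration at half of the fitted maximal effect; 0% = DMSO controls and full agonism = EC100 isoproterenol or metaproterenol; nearly all actives have a fitted effect of over 65% in size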
TSHR antagonist: blocks TSH signaling through the human TSH receptor; activity change, negative = inhibition, % at 11.5 µM; TSHR-expressing cells, TSH-stimulated cAMP HTRF, 2 h; hits give low values; P16473; 0.2% of 330,000 active;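 active means activity change below a set negative limit, meaning inhibition stronger than a set level, cut at about -70% in these data; inconclusive means activity change between two set negative limits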; further: on the % scale 0 is the no-effect control and ±100 the full control effect
Target sequence (P16473 whole entry, looked up): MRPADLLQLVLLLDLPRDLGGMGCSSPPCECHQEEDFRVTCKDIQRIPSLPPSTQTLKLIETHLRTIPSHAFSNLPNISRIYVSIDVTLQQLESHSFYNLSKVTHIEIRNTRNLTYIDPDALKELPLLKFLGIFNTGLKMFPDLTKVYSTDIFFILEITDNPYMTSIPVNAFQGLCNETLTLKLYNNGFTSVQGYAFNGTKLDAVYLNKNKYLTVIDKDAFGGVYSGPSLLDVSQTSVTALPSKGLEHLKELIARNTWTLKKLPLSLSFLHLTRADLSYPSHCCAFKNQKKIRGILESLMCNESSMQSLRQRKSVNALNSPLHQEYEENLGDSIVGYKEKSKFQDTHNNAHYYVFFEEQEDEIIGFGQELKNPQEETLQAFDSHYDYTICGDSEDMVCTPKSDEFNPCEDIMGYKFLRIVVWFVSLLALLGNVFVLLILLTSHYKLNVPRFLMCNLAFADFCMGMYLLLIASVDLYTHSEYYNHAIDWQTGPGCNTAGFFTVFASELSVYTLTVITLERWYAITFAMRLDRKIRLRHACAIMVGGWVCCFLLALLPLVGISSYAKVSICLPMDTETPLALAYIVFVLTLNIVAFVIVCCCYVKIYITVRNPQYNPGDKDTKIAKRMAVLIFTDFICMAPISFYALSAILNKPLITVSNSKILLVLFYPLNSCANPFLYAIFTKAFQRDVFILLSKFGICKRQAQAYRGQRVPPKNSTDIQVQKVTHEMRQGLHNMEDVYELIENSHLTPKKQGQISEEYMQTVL
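Freshly harvested TSHR cells receive pin-tooled compound, then EC80 TSH at 4nM final. After 2 hours at 37 deg C, antibody in lysis buffer and cAMP-d2 are added; 30 minutes at ambient temperature precede the HTRF read.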
DRD3 agonist: agonists of human D3 dopamine receptor. D3R DiscoveRx beta-arrestin cells, luminescence, 90 min. 0.58% of 410,000 active. AID 652048. P35462. max activation, %; in the data active means max activation above about 30%; further: 0% is about no effect
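Agonist-mode cell screen: cells plated at 1500/well and incubated overnight at 37 °C, then exposed to library compounds for 90 min at 37 °C. Detection reagent was added for 30–60 min at room temperature, and luminescence was read.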
D3 antag: D3 dopamine receptor (human) antagonism; D3R cells, DiscoveRx beta-arrestin luminescence, antagonist mode; hits give low values; max response, negative = inhibition, %; 2.5% of 360,000 active; AID 652054; in the data active means max response below about -50%; inconclusive means no clear call, values can overlap the other calls; further: on the % scale 0 is the no-effect control and ±100 the full control effect
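Cells expressing the human receptor were seeded at 1500 cells/well, incubated overnight at 37 degrees C in 5% CO2, then exposed to library compounds with dopamine controls for 90 minutes at 37 degrees C before luminescent detection.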
An asterisk follows results filed as active.

What do the screens show for `COc1ccc(NS(=O)(=O)c2ccc3oc(Nc4ccc5c(c4)OCCO5)nc3c2)cc1`?
B2AR arrestin: -0.4%; TSHR antagonist: inconclusive; DRD3 agonist: 4.7; D3 antag: -56.3*

How did Cc1cccc(C)c1OCC(=O)NCc1nnc(SCC(=O)NC2CCCCC2)n1C do in these assays?
B2AR arrestin: -0.2%; TSHR antagonist: -2.6; DRD3 agonist: -6.9; D3 antag: -72.0*

What do the screens show for `CC(C)(C)c1nnc(N/N=C/c2cc(Br)ccc2O)n(N)c1=O`?
B2AR arrestin: -0.5%; TSHR antagonist: -37.0; DRD3 agonist: 57.0*; D3 antag: 90.2

What do the screens show for `CC1CCCN(CC(O)COc2ccc(Cl)cc2)C1` (centres undefined)?
B2AR arrestin: 0.2%; TSHR antagonist: 3.0; DRD3 agonist: -33.9; D3 antag: -58.4*

What do the screens show for `COc1cc(-c2ccc3c(=O)c4ccccc4n(C)c3c2)cc(OC)c1OC`?
B2AR arrestin: 0.0%; TSHR antagonist: -15.9; DRD3 agonist: 68.1*; D3 antag: 148.7

What do the screens show for `OC(CNCc1ccc(Cl)cc1)(c1ccccc1)c1ccc(F)cc1` (centres undefined)?
B2AR arrestin: 0.1%; TSHR antagonist: 6.4; DRD3 agonist: -10.9; D3 antag: -10.7

How did COc1cccc(CNC(=O)[C@@H]2CCCN2C(=O)[C@H]2CCCCN2C(=O)c2ccccc2C)c1 do in these assays?
DRD3 agonist: 6.8; D3 antag: 8.8

What do the screens show for `O=C1C=C(c2c(O)ccc3ccccc23)c2ccccc2C1=O`?
DRD3 agonist: -8.9; D3 antag: -62.4*

What do the screens show for `CC[C@H](C)[C@H](NC(=O)[C@H](Cc1ccccc1)NC(=O)[C@H](C)NC(=O)[C@H](CC(=O)O)NC(=O)[C@H](CCCCN)NC(=O)[C@H](CO)NC(=O)[C@@H]1CCCN1C(=O)[C@@H]1CCC(=O)N1)C(=O)NCC(=O)N[C@@H](CC(C)C)C(=O)N[C@@H](CCSC)C(N)=O`?
DRD3 agonist: 11.1

What do the screens show for `COc1ccc(C)cc1NC(=O)c1sc2nc(C)nc(N3CCOCC3)c2c1C`?
B2AR arrestin: -0.2%; TSHR antagonist: 1.1; DRD3 agonist: 3.3; D3 antag: 13.0

Results for CCOc1ccc(CO[C@@H]2O[C@H](CO)[C@@H](O)[C@H](O)[C@H]2NC(C)=O)cc1OC ?
B2AR arrestin: -0.3%; TSHR antagonist: 2.4; DRD3 agonist: 11.6; D3 antag: 20.5

Results for O=C(CCn1c(=O)c2sccc2n(CC(=O)Nc2ccccc2)c1=O)NCc1ccccc1Cl ?
DRD3 agonist: 8.0

How did COC(=O)c1cc2oc(C)cc2n1Cc1ccc(C)cc1 do in these assays?
DRD3 agonist: -9.1

How did CCc1nc(SCCO)c2oc3ccccc3c2n1 do in these assays?
B2AR arrestin: -0.1%; TSHR antagonist: -5.7; DRD3 agonist: -0.3; D3 antag: -23.6

What do the screens show for `COCCNC(=O)C(c1ccc(C)cc1)N(Cc1ccco1)C(=O)CCC(=O)Nc1ccccn1` (centres undefined)?
B2AR arrestin: -0.6%; TSHR antagonist: 9.3; DRD3 agonist: -9.8; D3 antag: -89.5*

How did Cc1ccc(C(=O)C2CCNCC2)cc1 do in these assays?
B2AR arrestin: -0.6%; TSHR antagonist: 17.5; DRD3 agonist: -5.9; D3 antag: -64.8*

What do the screens show for `COc1ccccc1NC(=O)NCCCN1CCN(c2cccc(Cl)c2)CC1`?
B2AR arrestin: 0.0%; TSHR antagonist: -1.3; DRD3 agonist: 1.5; D3 antag: -108.3*

How did Cc1ccc(Cn2c(C(=O)O)c(CNCc3ccc(OC(C)C)cc3)c3ccc(C)cc32)cc1 do in these assays?
DRD3 agonist: 4.4

What do the screens show for `CCC(Cn1nnc2ccccc2c1=O)NC(=O)Nc1ccc(C)c(C)c1` (centres undefined)?
DRD3 agonist: -19.9

What do the screens show for `COc1ccccc1NS(=O)(=O)c1ccc(NN=C2CCCCC2)c([N+](=O)[O-])c1`?
B2AR arrestin: -0.5%; TSHR antagonist: -2.0; DRD3 agonist: -7.1; D3 antag: -60.6*

Results for COc1ccc([C@H]2CC(=O)C=C(c3cc(C)ccc3OC)C2)cc1 ?
B2AR arrestin: 0.1%; TSHR antagonist: 45.6; DRD3 agonist: -8.9; D3 antag: -58.3*

Results for COc1ccccc1N1CCN(CCCn2c(=S)[nH]c3ccccc3c2=O)CC1 ?
B2AR arrestin: 0.3%; TSHR antagonist: -1.5; DRD3 agonist: -18.8; D3 antag: -108.6*

What do the screens show for `COCOc1cccc(CN2CCC(C)(Oc3ccc(C(C)=O)cc3)C2)c1` (centres undefined)?
DRD3 agonist: -6.1; D3 antag: 10.4

What do the screens show for `CCc1ccc(S(=O)(=O)/N=C2/C=C(Sc3ncn[nH]3)C(=O)c3ccccc32)cc1`?
B2AR arrestin: -0.9%; TSHR antagonist: -13.3; DRD3 agonist: -7.4; D3 antag: -80.4*

What do the screens show for `CCOc1ccc2nc(NC(=O)CS(=O)(=O)c3ccc(C)cc3)sc2c1`?
B2AR arrestin: -0.1%; TSHR antagonist: -12.8; DRD3 agonist: 38.0*; D3 antag: 121.8

Results for O=C(Nc1ccccc1)C1=C(c2ccccc2)S(=O)(=O)CCS1(=O)=O ?
B2AR arrestin: -0.2%; TSHR antagonist: inconclusive; DRD3 agonist: -22.3; D3 antag: -104.6*

What do the screens show for `COc1ccc(C(=O)NC2CC3CCCC(C2)N3Cc2ccccc2)cc1` (centres undefined)?
B2AR arrestin: 0.2%; TSHR antagonist: 37.4; DRD3 agonist: -21.3; D3 antag: -108.4*

Results for COc1ccc(CNc2ccc3cc(S(=O)(=O)N4CCCCC4)ccc3n2)cc1 ?
DRD3 agonist: 5.3

How did Cc1ccc(C)c(OCCCC(=O)O)c1 do in these assays?
B2AR arrestin: -0.1%; TSHR antagonist: 8.9; DRD3 agonist: 0.8; D3 antag: -18.9

How did Cc1noc(Cn2c(=O)c3cc4c(cc3n(CC(=O)Nc3ccc(C(C)C)cc3)c2=O)OCO4)n1 do in these assays?
DRD3 agonist: -11.1

What do the screens show for `N#C/C(=C\c1cc([N+](=O)[O-])c(N2CCOCC2)cc1N1CCOCC1)c1nc2ccccc2[nH]1`?
B2AR arrestin: 0.1%; TSHR antagonist: 1.1; DRD3 agonist: -2.4; D3 antag: -79.1*

What do the screens show for `CCCN(CCC)C(=O)Cn1c(=O)n(-c2cccc(OC)c2)c(=O)c2c(C)c(C(=O)N(C)C)sc21`?
DRD3 agonist: -5.6

Results for COc1cc(C(=O)OCc2cc(=O)n3ccsc3n2)cc(OC)c1OC ?
DRD3 agonist: -1.4

What do the screens show for `CCOc1ccc(CNC(=O)C2CCCN(S(=O)(=O)c3ccc4c(c3)CCCC(=O)N4)C2)cc1` (centres undefined)?
DRD3 agonist: 5.2

Results for CN(C1=C(NC(=O)c2ccccc2)C(=O)c2ccccc2C1=O)C1CCS(=O)(=O)C1 (centres undefined) ?
B2AR arrestin: -0.4%; TSHR antagonist: 19.3; DRD3 agonist: -12.6; D3 antag: -53.8*

Results for FC(F)(F)Oc1ccccc1C(c1nnnn1C1CCCC1)N1CCN(C/C=C/c2ccccc2)CC1 (centres undefined) ?
DRD3 agonist: -15.3; D3 antag: -96.6*

What do the screens show for `CCOc1cc2c(c3c1C(c1ccccc1)N(S(=O)(=O)c1ccc(C)cc1)C3)C(=O)C=CC2=O` (centres undefined)?
DRD3 agonist: -17.5; D3 antag: -114.6*
